From ChEMBL document CHEMBL3988442, “University of Dundee, Small-Polar-MMV Screening Library” (2021) come the findings set out here.

Design in all cases: scale not given: direction of the effect not stated beside the values
The target of experiment [1] is Protein translocase subunit SecA (Escherichia coli (strain K12)) (UniProt P10408). Description: Assay to Identify E. coli SecA ATPase Inhibitors. Type of experiment: functional. Particulars: 30 µM.
The target in experiment [2] is T1, Ubiquitin-activating enzyme e1, putative (Leishmania donovani (strain BPK282A1)) (UniProt E9BSI1).
T1 sequence (whole entry): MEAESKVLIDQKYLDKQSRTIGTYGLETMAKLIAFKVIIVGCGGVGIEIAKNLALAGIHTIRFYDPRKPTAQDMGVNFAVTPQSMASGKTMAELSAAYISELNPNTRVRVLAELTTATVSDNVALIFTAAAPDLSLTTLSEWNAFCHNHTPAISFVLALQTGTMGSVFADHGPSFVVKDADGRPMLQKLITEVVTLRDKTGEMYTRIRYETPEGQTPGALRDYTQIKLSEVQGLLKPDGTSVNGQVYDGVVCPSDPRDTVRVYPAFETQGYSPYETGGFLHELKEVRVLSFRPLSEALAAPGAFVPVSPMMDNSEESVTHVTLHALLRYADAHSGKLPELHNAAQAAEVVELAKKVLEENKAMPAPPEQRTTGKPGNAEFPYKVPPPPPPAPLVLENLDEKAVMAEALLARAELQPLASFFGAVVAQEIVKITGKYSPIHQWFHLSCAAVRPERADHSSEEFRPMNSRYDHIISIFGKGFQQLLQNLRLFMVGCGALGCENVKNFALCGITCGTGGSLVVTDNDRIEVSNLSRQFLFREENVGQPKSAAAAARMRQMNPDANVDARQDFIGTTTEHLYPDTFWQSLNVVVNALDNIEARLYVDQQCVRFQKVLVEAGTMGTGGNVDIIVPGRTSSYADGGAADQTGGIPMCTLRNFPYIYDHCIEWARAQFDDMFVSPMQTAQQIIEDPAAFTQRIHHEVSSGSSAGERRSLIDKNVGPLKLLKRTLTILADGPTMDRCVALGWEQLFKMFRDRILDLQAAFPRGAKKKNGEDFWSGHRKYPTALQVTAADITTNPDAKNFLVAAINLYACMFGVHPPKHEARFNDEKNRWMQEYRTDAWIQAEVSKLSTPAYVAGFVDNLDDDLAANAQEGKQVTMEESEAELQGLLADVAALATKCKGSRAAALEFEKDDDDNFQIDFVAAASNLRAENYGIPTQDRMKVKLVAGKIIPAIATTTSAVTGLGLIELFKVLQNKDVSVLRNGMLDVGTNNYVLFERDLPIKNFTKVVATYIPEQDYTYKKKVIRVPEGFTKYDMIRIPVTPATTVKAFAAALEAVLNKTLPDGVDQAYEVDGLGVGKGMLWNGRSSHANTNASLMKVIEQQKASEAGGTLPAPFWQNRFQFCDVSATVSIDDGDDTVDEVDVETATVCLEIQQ
Description: Leishmania donovani Ubiquitin Activating Enzyme (LdE1). Type of experiment: functional. Particulars: 30 µM.

Experiment [3] concerns the target Sialic acid-binding Ig-like lectin 9 (Homo sapiens) (UniProt Q9Y336). Description: Hs-Siglec9 ALPHAscreen SOP 20170721. The note with it: 10 µM.
Another experiment relates to Trypanosoma cruzi. Kind of experiment: Trypanosoma cruzi phosphomannomutase and mannose-1-phosphate guanylyltransferase assay. It is filed as functional. Particulars: 10 µM.
Experiment [4] deals with T2, Arginase-2, mitochondrial (Homo sapiens) (UniProt P78540).
T2 sequence (whole entry): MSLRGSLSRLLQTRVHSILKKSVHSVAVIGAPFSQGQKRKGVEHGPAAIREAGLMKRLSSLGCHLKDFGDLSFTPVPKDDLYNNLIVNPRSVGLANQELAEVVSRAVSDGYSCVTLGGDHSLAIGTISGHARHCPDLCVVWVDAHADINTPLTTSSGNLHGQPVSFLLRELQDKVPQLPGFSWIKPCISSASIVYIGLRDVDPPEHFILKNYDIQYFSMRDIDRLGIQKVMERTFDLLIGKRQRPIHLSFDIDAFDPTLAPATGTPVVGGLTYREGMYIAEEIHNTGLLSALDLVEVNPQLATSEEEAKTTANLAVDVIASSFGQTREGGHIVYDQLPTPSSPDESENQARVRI
Description: in vitro enzyme assay to detect the production of urea directly proportional to the activity of Arginase II. Further: in the data most compounds retested in dose-response had high values. It is filed as functional. Particulars: 33.3 µM.

Experiment [5] deals with T3, Proteasome subunit beta (Trypanosoma cruzi) (UniProt O96673).
T3 sequence (whole entry): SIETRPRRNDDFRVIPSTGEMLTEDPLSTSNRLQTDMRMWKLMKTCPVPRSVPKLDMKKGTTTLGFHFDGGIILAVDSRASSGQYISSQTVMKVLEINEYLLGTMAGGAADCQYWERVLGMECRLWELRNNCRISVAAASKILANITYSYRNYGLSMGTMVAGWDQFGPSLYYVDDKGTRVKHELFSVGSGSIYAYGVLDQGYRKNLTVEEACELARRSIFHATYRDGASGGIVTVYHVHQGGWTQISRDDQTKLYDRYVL
Description: Trypanosoma cruzi proteasome chymotrypsin-like activity (TcProtChymo) assay. Further: in the data most compounds retested in dose-response had high values. It is filed as functional. Particulars: 9.37 µM.

The species entered for the next experiment is Homo sapiens. Kind of experiment: To identify inhibition of the IFN signalling (Jak-Stat) pathway via expression of an eGFP reporter gene under the control of an IFN-stimulated response element (ISRE) containing MxA promoter. It is filed as functional. The note with it: 30 µM. A general note: Reporter assays use an easily measured gene product as a stand-in for the process of interest.

Experiment [6] addresses T4, Tyrosyl-tRNA synthetase, putative (Trypanosoma cruzi (strain CL Brener)) (UniProt Q4DSP6).
T4 sequence (whole entry): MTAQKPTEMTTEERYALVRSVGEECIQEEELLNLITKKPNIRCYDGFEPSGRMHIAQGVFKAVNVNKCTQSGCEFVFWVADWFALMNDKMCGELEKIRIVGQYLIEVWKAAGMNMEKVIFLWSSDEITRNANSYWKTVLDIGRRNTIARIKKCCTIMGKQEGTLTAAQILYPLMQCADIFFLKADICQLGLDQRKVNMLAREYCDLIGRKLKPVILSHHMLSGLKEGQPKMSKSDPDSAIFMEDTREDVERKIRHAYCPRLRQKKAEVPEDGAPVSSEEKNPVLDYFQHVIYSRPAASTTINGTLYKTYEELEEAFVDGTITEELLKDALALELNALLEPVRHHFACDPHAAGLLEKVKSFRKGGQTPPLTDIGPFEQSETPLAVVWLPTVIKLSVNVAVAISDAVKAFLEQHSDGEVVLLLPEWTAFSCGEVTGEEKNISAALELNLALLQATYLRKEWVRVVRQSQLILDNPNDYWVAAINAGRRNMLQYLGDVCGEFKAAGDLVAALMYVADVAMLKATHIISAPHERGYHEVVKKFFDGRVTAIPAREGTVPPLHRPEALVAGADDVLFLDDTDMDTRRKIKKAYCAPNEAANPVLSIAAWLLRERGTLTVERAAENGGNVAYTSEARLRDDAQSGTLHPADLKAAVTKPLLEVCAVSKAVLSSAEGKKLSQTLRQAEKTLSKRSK
Kind of experiment: Trypanosoma cruzi tyrosyl tRNA synthetase (TcYRS) _High Tyrosine SOP. Further: in the data most compounds retested in dose-response had high values. It is filed as functional. Particulars: 30 µM.

Experiment [7] deals with T4, Tyrosyl-tRNA synthetase, putative (Trypanosoma cruzi (strain CL Brener)). Description: Trypanosoma cruzi tyrosyl tRNA synthetase (TcYRS) SOP. It is filed as functional. Particulars: 30 µM.
The target in experiment [8] is Chromo domain-containing protein 1 (Saccharomyces cerevisiae (strain ATCC 204508 / S288c) (Baker's yeast)) (UniProt P32657). Description: ScCHD-1 Enzyme Inhibition Assay. Further: in the data most compounds retested in dose-response had high values. The note with it: 30 µM. It is filed as functional.
Chromo domain-containing protein 1 (Saccharomyces cerevisiae (strain ATCC 204508 / S288c) (Baker's yeast)), sequence (P32657 whole entry, the tested form may be a part): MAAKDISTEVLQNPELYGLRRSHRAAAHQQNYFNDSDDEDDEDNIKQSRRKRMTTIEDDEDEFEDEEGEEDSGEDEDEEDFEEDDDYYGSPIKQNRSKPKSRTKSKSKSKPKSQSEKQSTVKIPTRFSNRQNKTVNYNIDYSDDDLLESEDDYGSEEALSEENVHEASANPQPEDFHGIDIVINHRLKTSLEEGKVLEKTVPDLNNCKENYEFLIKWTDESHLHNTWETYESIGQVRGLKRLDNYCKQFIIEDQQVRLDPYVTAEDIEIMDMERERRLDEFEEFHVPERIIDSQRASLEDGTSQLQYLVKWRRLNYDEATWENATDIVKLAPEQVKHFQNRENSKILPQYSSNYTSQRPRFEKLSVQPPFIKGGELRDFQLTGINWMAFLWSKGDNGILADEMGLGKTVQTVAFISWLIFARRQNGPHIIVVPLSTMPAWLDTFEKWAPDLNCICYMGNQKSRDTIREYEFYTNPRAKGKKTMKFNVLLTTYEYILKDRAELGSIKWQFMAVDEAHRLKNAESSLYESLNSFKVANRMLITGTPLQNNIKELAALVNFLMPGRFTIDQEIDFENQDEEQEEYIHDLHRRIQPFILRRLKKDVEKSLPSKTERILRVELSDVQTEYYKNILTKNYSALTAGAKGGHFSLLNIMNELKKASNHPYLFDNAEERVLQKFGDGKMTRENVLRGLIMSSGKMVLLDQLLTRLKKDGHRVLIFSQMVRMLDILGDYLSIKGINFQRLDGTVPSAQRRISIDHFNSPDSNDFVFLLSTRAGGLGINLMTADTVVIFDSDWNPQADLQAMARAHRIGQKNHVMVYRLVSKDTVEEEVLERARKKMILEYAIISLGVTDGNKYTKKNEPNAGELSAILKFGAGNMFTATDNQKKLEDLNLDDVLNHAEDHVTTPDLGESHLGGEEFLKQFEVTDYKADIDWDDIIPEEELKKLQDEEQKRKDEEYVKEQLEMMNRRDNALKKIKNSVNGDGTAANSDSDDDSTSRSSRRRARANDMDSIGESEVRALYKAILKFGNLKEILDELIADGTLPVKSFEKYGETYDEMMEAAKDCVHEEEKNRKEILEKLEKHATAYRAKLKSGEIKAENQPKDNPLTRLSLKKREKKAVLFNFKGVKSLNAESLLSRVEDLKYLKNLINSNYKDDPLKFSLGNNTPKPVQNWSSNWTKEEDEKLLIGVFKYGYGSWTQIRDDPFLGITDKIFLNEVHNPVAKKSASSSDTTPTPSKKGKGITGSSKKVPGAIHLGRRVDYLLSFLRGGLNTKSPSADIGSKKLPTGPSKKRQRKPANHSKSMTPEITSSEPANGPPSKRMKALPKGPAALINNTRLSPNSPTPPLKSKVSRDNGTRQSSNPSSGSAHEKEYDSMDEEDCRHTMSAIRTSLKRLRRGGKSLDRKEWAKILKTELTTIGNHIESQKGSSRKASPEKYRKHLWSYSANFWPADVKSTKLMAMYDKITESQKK

For some assays here: Results with a measured potency or affinity are listed apart.

Sialic acid-binding Ig-like lectin 9 (Homo sapiens), sequence (Q9Y336 whole entry): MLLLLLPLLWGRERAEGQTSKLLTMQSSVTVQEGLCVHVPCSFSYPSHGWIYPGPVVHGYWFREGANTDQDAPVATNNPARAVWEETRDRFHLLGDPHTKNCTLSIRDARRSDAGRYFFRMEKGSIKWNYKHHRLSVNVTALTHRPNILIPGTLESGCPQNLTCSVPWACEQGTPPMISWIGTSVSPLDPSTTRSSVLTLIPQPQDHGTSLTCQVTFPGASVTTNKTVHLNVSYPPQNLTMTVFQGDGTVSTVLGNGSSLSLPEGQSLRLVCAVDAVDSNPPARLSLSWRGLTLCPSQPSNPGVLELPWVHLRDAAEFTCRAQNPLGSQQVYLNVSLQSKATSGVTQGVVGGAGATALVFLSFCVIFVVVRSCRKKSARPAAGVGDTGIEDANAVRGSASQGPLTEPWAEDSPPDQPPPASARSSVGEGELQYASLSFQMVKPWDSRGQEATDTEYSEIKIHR
Protein translocase subunit SecA (Escherichia coli (strain K12)), sequence (P10408 whole entry): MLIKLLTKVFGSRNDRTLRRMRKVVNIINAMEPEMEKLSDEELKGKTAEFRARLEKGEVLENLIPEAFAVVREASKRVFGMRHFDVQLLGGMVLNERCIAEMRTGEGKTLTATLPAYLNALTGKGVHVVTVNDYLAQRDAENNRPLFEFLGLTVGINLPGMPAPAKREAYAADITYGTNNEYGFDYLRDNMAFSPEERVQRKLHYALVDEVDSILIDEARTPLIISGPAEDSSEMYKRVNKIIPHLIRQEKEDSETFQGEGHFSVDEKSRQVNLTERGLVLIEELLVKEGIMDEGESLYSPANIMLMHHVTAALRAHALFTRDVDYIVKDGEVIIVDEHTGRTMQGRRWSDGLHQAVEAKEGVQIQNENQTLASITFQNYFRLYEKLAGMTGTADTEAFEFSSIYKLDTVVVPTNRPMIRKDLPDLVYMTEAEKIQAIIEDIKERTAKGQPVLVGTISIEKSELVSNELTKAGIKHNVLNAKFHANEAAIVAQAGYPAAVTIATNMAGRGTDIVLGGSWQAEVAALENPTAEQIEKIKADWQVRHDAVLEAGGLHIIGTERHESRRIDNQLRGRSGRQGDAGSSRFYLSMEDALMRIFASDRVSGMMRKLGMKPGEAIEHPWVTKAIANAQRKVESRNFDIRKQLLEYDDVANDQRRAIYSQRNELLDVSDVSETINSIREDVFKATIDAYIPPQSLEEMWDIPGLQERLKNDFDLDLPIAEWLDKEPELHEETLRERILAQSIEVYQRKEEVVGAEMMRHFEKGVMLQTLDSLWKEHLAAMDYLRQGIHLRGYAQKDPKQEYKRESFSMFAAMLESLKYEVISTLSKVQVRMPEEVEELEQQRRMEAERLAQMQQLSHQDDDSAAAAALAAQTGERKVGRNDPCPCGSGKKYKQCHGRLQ

For `C[C@H]1CN(Cc2cnn(C)c2)C[C@@]12CCN(Cc1cccnc1)C2=O`, the Percent Effect in experiment [1] was -2.17%; in experiment [2] it was 11.7%; in experiment [3], 0.906%; in the experiment with Trypanosoma cruzi, -5.07%; in [4], 4.57%; in experiment [5], 4.21%. For the same compound, the Percent Effect in the experiment listed under Homo sapiens was 23.4%; in experiment [6] it was 6.76%; in [7] it was 2.5%; in experiment [8], -3.65%.

For `CC(C)c1cc(N2CCC(CCC(=O)NC3CC3)CC2)n2nccc2n1`, the Percent Effect in experiment [1] is -2.45%; in [2], 5.41%; in [3] it was 2.79%; with Trypanosoma cruzi it was -0.097%; in experiment [4] it was 2.45%; in [5] it was 9.76%. For the same compound, the Percent Effect is 7.29% in the experiment filed under Homo sapiens, 4.79% in experiment [6], 12.2% in experiment [7] and -3.08% in [8].

For `CCC1=N[C@@]2(CC[C@@H]3CN(C(=O)NCc4ccccc4)C[C@@H]32)C(=O)N1`, the Percent Effect is -4.85% in experiment [1]; 3.9% in [2]; -3.04% in experiment [3]; 1.66% in the experiment with Trypanosoma cruzi; -4.86% in experiment [4]; 4.33% in experiment [5]. Further, the Percent Effect is -16.6% in the experiment filed under Homo sapiens, 5.79% in experiment [6], 5.13% in experiment [7] and -0.556% in experiment [8].

Regarding `Cc1ccc(OCCC(=O)N2CCN(c3cnccn3)CC2)cc1C`, the Percent Effect in experiment [1] was 1.26%; in [2], 13%; in experiment [3] it was -2.1%; in the experiment on Trypanosoma cruzi it was -5.78%; in experiment [4] it was 3.48%; in experiment [5], 14.9%. Moreover, the Percent Effect in the experiment listed under Homo sapiens was 16.1%; in experiment [6], 6.86%; in [7], 18.8%; in experiment [8], -6.5%.

As for `CCn1ccnc1CN1CCCN(C(=O)c2cccc(C#N)c2)CC1`, the Percent Effect in experiment [1] is 0.122%; in experiment [2], 2.56%; in experiment [3] it was -6.11%; with Trypanosoma cruzi, 7.79%; in experiment [4], 7.38%; in experiment [5], 0.939%. For the same compound, the Percent Effect in the experiment listed under Homo sapiens stood at 9.49%; in [6] it was 1.44%; in experiment [7], 1.21%; in experiment [8] it was 1.21%.

In the case of `Cc1ccc(C(=O)N2CCC3(CC2)COC(COc2ccccn2)C3)o1` (stereo not given), the Percent Effect is -7% in [1]; 19.5% in [2]; 6.32% in experiment [3]; 2.24% in the experiment with Trypanosoma cruzi; -2.83% in [4]; 7.33% in experiment [5]. The Percent Effect in the experiment filed under Homo sapiens was -10.8%; in experiment [6], 5.79%; in experiment [7], 12.8%; in [8], 18.6%.

In the case of `c1cnnc(N2CCCC(NCc3cn4ccccc4n3)C2)c1` (stereo not given), the Percent Effect in [1] was 4.38%; in [2], 23.4%; in experiment [3], -9.09%; in the experiment on Trypanosoma cruzi, -10.8%; in experiment [4] it was -1.43%; in experiment [5] it was 26.5%. The Percent Effect was 17% in the experiment listed under Homo sapiens, 8.82% in experiment [6], 11.8% in experiment [7] and -10.5% in [8].

Turning to `Cc1cc(C(=O)NCc2ccnc(N3CCN(C)CC3)c2)c(C)s1`, the Percent Effect in experiment [1] is -2.97%; in [2], -28.2%; in experiment [3], -3.6%; with Trypanosoma cruzi it was -0.657%; in experiment [4], 3.69%; in experiment [5], 3.67%. Besides, the Percent Effect in the experiment listed under Homo sapiens was -0.506%; in [6], 8.13%; in experiment [7], 20.5%; in experiment [8] it was -3.48%.

For `CCc1ccc(S(=O)(=O)N2CCC3(CC(C(=O)NC)=NO3)C2)cc1` (stereo not given), the Percent Effect in [1] is -3.25%; in experiment [2], 1.3%; in [3] it was 3.29%; with Trypanosoma cruzi, 5.36%; in experiment [4], -4.05%; in experiment [5] it was 4.68%. Besides, the Percent Effect in the experiment listed under Homo sapiens is -7.8%; in [6], 1.58%; in [7], 5.13%; in [8], 0.139%.

Turning to `CN(Cc1ccccc1)CC(O)Cn1cnc2ccsc2c1=O` (stereo not given), the Percent Effect in [1] was -3.3%; in experiment [2], 5.13%; in experiment [3] it was -3.73%; in the experiment with Trypanosoma cruzi it was 8.36%; in experiment [4] it was -0.41%; in experiment [5] it was 1.62%. The Percent Effect in the experiment listed under Homo sapiens was found to be 17.5%; in experiment [6] it was 0.478%; in [7] it was 1.21%; in [8] it was 3.76%.

Turning to `Cc1cc(NCc2cccnc2)n2nc(C)cc2n1`, the Percent Effect in experiment [1] is -3.79%; in experiment [2] it was 2.7%; in experiment [3], 4.53%; in the experiment on Trypanosoma cruzi it was -2.62%; in experiment [4] it was 1.75%; in [5], 16.9%. In addition, the Percent Effect was 17.8% in the experiment listed under Homo sapiens, 4.79% in [6], 14.6% in experiment [7] and -3.52% in experiment [8].
